# Laboratory results taken from ChEMBL document CHEMBL3988442, “University of Dundee, Small-Polar-MMV Screening Library” (2021).
# Out of some 66,000 compounds screened, about 960 (1.5%) showed an effect of 50% or more. The sample holds strong results, similar compounds and a random draw of the others, so the mix is not that of the screen.
# Test system: Trypanosoma brucei
# Experiment: Trypanosoma brucei 72 hour study
# Assay type: functional, organism-based
# Set-up: scale not given: in the data most compounds retested in dose-response had high values
smiles,measurement,setting,value
CC(C)NC(=O)C1CN(Cc2ccc(F)cc2)CC12CCOCC2.O=C(O)C(F)(F)F (stereo not drawn),Percent Effect,"30 µM, 30.03 µM",-12.09%
CCC(C)(COc1ncccc1Cl)NCC(=O)NCC(C)C (stereo not drawn),Percent Effect,"30 µM, 30.03 µM",-31.89%
CCC1=N[C@@]2(CC[C@@H]3CN(CC4CC4)C[C@@H]32)C(=O)N1CC1CC1.O=C(O)C(F)(F)F,Percent Effect,"30 µM, 30.03 µM",-23.62%
COc1ccnc(N2CCCN(C(=O)Cc3ccc(C)s3)CC2)n1,Percent Effect,10 µM,-47.83%
Cc1cccc(CNC2CC3(CCN(CCO)CC3)c3ccccc32)n1.O=C(O)C(F)(F)F.O=C(O)C(F)(F)F (stereo not drawn),Percent Effect,"30.3 µM, […]",13.54%
Cn1ncc2c1C(COCC1CC1)CN(C(=O)c1cscn1)C2.O=C(O)C(F)(F)F (stereo not drawn),Percent Effect,"30 µM, 30.03 µM",21.88%
Cn1cc(CN2CCn3cc(CNC(=O)c4cccn4C)nc3C2)cn1.O=C(O)C(F)(F)F,Percent Effect,"30 µM, 30.03 µM",21.81%
N#Cc1cccnc1N1CCC(C2CCCCCN2C(=O)C2CC2)CC1 (stereo not drawn),Percent Effect,"30.3 µM, […]",53.48%
CC(=O)N1CCCCCC1C1CCN(c2ncccc2C#N)CC1 (stereo not drawn),Percent Effect,"30.3 µM, […]",13.42%
N#Cc1cccnc1N1CCC(C2CCCCCN2C(N)=O)CC1 (stereo not drawn),Percent Effect,"30.3 µM, […]",5.33%
Cn1cnnc1-c1ccnc(NCc2ccccc2)c1,Percent Effect,"30.3 µM, […]",5.527%
Cn1nccc1CN1CCOC(c2cccc(Nc3ccccn3)n2)C1 (stereo not drawn),Percent Effect,"30.3 µM, […]",100.5%
Br.Cn1nccc1CN1CCOC(c2cccc(-c3cncnc3)n2)C1 (stereo not drawn),Percent Effect,"30.3 µM, […]",-1.234%
Cn1nccc1CN1CCOC(c2ccc(-c3cncnc3)cn2)C1 (stereo not drawn),Percent Effect,"30.3 µM, […]",1.674%
NC(=O)c1cc(NC(=O)N2CCOCC2)ccc1F,Percent Effect,"30 µM, 30.03 µM",-9.926%
NC(=O)c1cc(NC(=O)N2CCCCCC2)ccc1F,Percent Effect,"30 µM, 30.03 µM",-43.72%
O=C(Nc1ccc(F)c(Br)c1)N1CCCC1,Percent Effect,"30 µM, 30.03 µM",97.43%
CC(C)CN1CCC2(C=C(C(=O)N(C)C)c3ccccc32)CC1.O=C(O)C(F)(F)F,Percent Effect,"30.3 µM, […]",-83.33%
Cc1ccc(CN2CCn3cc(CNC(=O)c4cnn(C)c4)nc3C2)s1.O=C(O)C(F)(F)F,Percent Effect,"30 µM, 30.03 µM",-34.09%
CC(C)C(=O)N1CCC2(CC1)COCCN2Cc1ccc(F)cc1.O=C(O)C(F)(F)F,Percent Effect,"30 µM, 30.03 µM",21.09%
Cc1cc2c(=O)n3c(nc2s1)CCN(Cc1cncn1C)CC3.Cl,Percent Effect,"30.3 µM, […]",6.762%
CCNC(=O)NC(=O)CNc1cc(C#N)ccc1OCC,Percent Effect,"30.3 µM, […]",-6.445%
same,Percent Effect,"10 mM, 10 mM as filed; unlikely as a test dose",-44.56%
CCCNC(=O)CNc1cc(C#N)ccc1OCC,Percent Effect,"30 µM, 30.03 µM",58.39%
CCOc1ccc(C#N)cc1NCC(=O)OC,Percent Effect,"30.3 µM, […]",-4.293%
same,Percent Effect,"10 mM, 10 mM as filed; unlikely as a test dose",-28.98%
CCN(CC(=O)NC)C(=O)Cc1csc(C(C)C)n1,Percent Effect,"30 µM, 30.03 µM",-25.08%
CC(C)c1nc(CN(C)C(=O)c2ccc3c(c2)OCC(=O)N3)cs1,Percent Effect,"30 µM, 30.03 µM",17.57%
CC(C)C[C@@H](N)C(=O)N(C)Cc1csc(C(C)C)n1,Percent Effect,"30 µM, 30.03 µM",100.6%
CC(C)c1nc(CN(C)C(=O)C(O)c2ccc(Cl)cc2)cs1 (stereo not drawn),Percent Effect,"30 µM, 30.03 µM",3.875%
CNC(=O)CN(C)C(=O)Cc1csc(C(C)C)n1,Percent Effect,"30 µM, 30.03 µM",70.2%
CC(C)c1nc(CN(C)C(=O)[C@H](N)Cc2ccc(Cl)cc2)cs1,Percent Effect,"30 µM, 30.03 µM",-3.528%
CCN(CC)C(=O)Cc1csc(C(C)C)n1,Percent Effect,"30 µM, 30.03 µM",-85.89%
CC(C)c1nc(CN(C)C(=O)c2ccc3c(c2)OCO3)cs1,Percent Effect,"30 µM, 30.03 µM",56.82%
CC(C)c1nc(CN(C)C(=O)CCc2ccc3c(c2)OCO3)cs1,Percent Effect,"30 µM, 30.03 µM",12.36%
Cc1cccc(CN2C(=O)CO[C@@H]3CN(C4CCOCC4)C[C@H]32)c1.O=C(O)C(F)(F)F,Percent Effect,"30 µM, 30.03 µM",-46.8%
O=C(O)C(F)(F)F.O=C(c1ccco1)N1C[C@H]2CCCN(CC3CC3)[C@H]2C1,Percent Effect,"30 µM, 30.03 µM",-18.48%
CCN(C)c1ncnc2c1CCN(Cc1ccc(F)cc1)CC2.O=C(O)C(F)(F)F.O=C(O)C(F)(F)F,Percent Effect,"30 µM, 30.03 µM",0%
CC(=O)N1CCOCC2(CN(Cc3ccc(C)o3)CCO2)C1.O=C(O)C(F)(F)F (stereo not drawn),Percent Effect,"30 µM, 30.03 µM",0.2271%
COCCCC1(CO)CCCN(CCc2ccccc2)C1 (stereo not drawn),Percent Effect,"30 µM, 30.03 µM",60.85%
COCCC1(CO)CCCN(CCCc2ccccc2)C1 (stereo not drawn),Percent Effect,"30 µM, 30.03 µM",-35.64%
COCCCC1(CO)CCCN(CCc2ccccn2)C1 (stereo not drawn),Percent Effect,"30 µM, 30.03 µM",-19.7%
COCCn1c(=O)n(C)c(=O)c2ccc(C3CCC(CN)CC3)nc21.Cl (stereo not drawn),Percent Effect,"30.3 µM, […]",8.357%
COc1cccc(CNC(Cc2cccs2)c2nc(C)c(C)s2)c1OC.Cl (stereo not drawn),Percent Effect,"30.3 µM, […]",-32.09%
CCc1ccc2nc(C)cc(C(=O)N[C@@H]3CCCNC3)c2c1,Percent Effect,"30 µM, 30.03 µM",86.43%
CCc1ccc2nc(C)cc(C(=O)N[C@@H]3CNC[C@H]3O)c2c1,Percent Effect,"30 µM, 30.03 µM",-69.69%
CCc1ccc2nc(C)cc(C(=O)NC[C@@H]3CCNC[C@H]3O)c2c1,Percent Effect,"30 µM, 30.03 µM",-34.49%
CCS(=O)(=O)N1CCCC2(COCCN(c3ccccn3)C2)C1.O=C(O)C(F)(F)F (stereo not drawn),Percent Effect,"30 µM, 30.03 µM",-23.72%
Cc1nn(C)c(Cl)c1CNCc1cccnc1N1CCOCC1.Cl,Percent Effect,"30 µM, 30.03 µM",16.35%
COC(=O)Cn1c(C)cc(=O)c2cc(F)ccc21,Percent Effect,"30.3 µM, […]",-56.52%
COCCn1cncc1CN1CCCC(C)(c2ccccc2)C1 (stereo not drawn),Percent Effect,"30 µM, 30.03 µM",-43.69%
CC1(c2ccccc2)CCCN(Cc2cncn2C2CC2)C1 (stereo not drawn),Percent Effect,"30 µM, 30.03 µM",-39.24%
CC1(c2ccccc2)CCCN(Cc2cncn2C2CCCC2)C1 (stereo not drawn),Percent Effect,"30 µM, 30.03 µM",102.5%
Cn1ccc(C(=O)N2CCCCC2c2cc(CCO)[nH]n2)n1 (stereo not drawn),Percent Effect,"30.3 µM, […]",-16.55%
O=C(Cc1cccs1)N1C[C@H]2CN(CC3CCCO3)CC[C@H]2C1.O=C(O)C(F)(F)F (stereo partly drawn),Percent Effect,"30 µM, 30.03 µM",-6.249%
COC(=O)c1cc(C(=O)N2CCOC(C)(C)C2)n(-c2ccccc2)n1,Percent Effect,"30.3 µM, […]",6.059%
Cc1nc(C)n(CC2CCCN2CC(=O)NCCc2ccsc2)n1 (stereo not drawn),Percent Effect,"30 µM, 30.03 µM",-16.47%
CN1CCN(c2ccc(S(N)(=O)=O)cc2C#N)Cc2ccccc21,Percent Effect,"30.3 µM, […]",-63.54%
CC(=O)N1CCC(n2ccc(-c3cnc(N4CCOCC4)nc3)n2)CC1,Percent Effect,"30.3 µM, […]",26%
CC[C@H](C)Nc1ncc(-c2ccn(C3CCN(C(C)=O)CC3)n2)cn1,Percent Effect,"30.3 µM, […]",-5.339%
CC(=O)N1CCC(n2ccc(-c3cnc(NCC(C)C)nc3)n2)CC1,Percent Effect,"30.3 µM, […]",77.59%
CC(C)n1c(=O)nc2n1C(=O)N(c1ccc(Br)cc1)C2,Percent Effect,"30 µM, 30.03 µM",-31.4%
N#Cc1cccc(CN2C[C@H](NC(=O)C3CC3)[C@H]3OCCC[C@H]32)c1.O=C(O)C(F)(F)F,Percent Effect,"30.3 µM, […]",-35.12%
CC(=O)N1CCCC2(CCC(=O)N2Cc2cccnc2)C1.O=C(O)C(F)(F)F (stereo not drawn),Percent Effect,"30.3 µM, […]",1.324%
COCCCN1Cc2cccc(NC(=O)c3cc(F)cc(F)c3)c2C1,Percent Effect,"30 µM, 30.03 µM",34.67%
COCCCN1Cc2cccc(NC(=O)c3ccccc3Cl)c2C1,Percent Effect,"30 µM, 30.03 µM",7.9%
COCCCN1Cc2cccc(NC(=O)c3cc(F)ccc3F)c2C1,Percent Effect,"30 µM, 30.03 µM",52.37%
CN1CCN(C2COC3(CCN(Cc4cccs4)CC3)C2)CC1.O=C(O)C(F)(F)F.O=C(O)C(F)(F)F (stereo not drawn),Percent Effect,"30.3 µM, […]",-470.3%
Cc1nc[nH]c1CN1C[C@@H]2CC[C@H](C1)N(C(=O)CCc1cccnc1)C2,Percent Effect,"30 µM, 30.03 µM",-21.46%
Cc1nc(CN2CC3(CCN(c4cnccn4)C3)CC2=O)cs1.O=C(O)C(F)(F)F (stereo not drawn),Percent Effect,"30 µM, 30.03 µM",-45.32%
CC(C)(C)[S+]([O-])CCNC(=O)c1csc(NC2CC2)n1 (stereo not drawn),Percent Effect,"30 µM, 30.03 µM",-59.41%
CC(=O)Nc1nc(C(=O)N2CCCC(c3cc(C)[nH]n3)C2)cs1 (stereo not drawn),Percent Effect,"30 µM, 30.03 µM",16.48%
CCN(CC)C(=O)CCCNC(=O)c1csc(NC2CC2)n1,Percent Effect,"30 µM, 30.03 µM",-27.48%
Cc1[nH]/c(=N\C(=O)c2csc(NC3CC3)n2)sc1C,Percent Effect,"30 µM, 30.03 µM",66.57%
Cc1cnc(NC(=O)c2csc(NC3CCCC3)n2)s1,Percent Effect,"30 µM, 30.03 µM",-9.891%
Cc1[nH]/c(=N\C(=O)c2csc(NC3CCCC3)n2)sc1C,Percent Effect,"30 µM, 30.03 µM",95.68%
O=C(O)C(F)(F)F.c1csc(CN2CCC3(CCOCC3COCC3CC3)CC2)n1 (stereo not drawn),Percent Effect,"30.3 µM, […]",-46.34%
C=C(C)CN1CCC(NC(=O)Nc2ccc(F)c(C(=O)NC)c2)CC1,Percent Effect,"30.3 µM, […]",-0.7134%
CC[C@@H]1N(Cc2ccc(F)cc2)CCC[C@]12CCC(=O)N2C.O=C(O)C(F)(F)F,Percent Effect,"30.3 µM, […]",-14.8%
O=C(O)C(F)(F)F.O=C(c1ccco1)N1CCC2(CCCN(c3ncccn3)C2)C1 (stereo not drawn),Percent Effect,"30.3 µM, […]",-37.47%
CC(=O)Nc1nc2c(s1)C1(CCCC1)Nc1ccccc1S2,Percent Effect,"30.3 µM, […]",-6.174%
CC(=O)Nc1nc2c(s1)C(C)(C)Nc1ccccc1S2,Percent Effect,"30.3 µM, […]",-17.63%
CC(=O)Nc1nc2c(s1)C1(CCN(C)CC1)Nc1ccccc1S2,Percent Effect,"30.3 µM, […]",83.23%
O=c1c(CN2CCOCC2)coc(O)c1CN1CCOCC1,Percent Effect,"30 µM, 30.03 µM",-17.25%
CN1CCN(c2ncc3c(=O)n(-c4cccc(F)c4)c(=O)[nH]c3n2)CC1,Percent Effect,"30 µM, 30.03 µM",11.72%
OC(CN1CCN(CC2CCCCC2)CC1)c1ccccc1 (stereo not drawn),Percent Effect,"30 µM, 30.03 µM",-15.73%
Cl.NC(CC1CCCC1)c1ccccc1 (stereo not drawn),Percent Effect,"30 µM, 30.03 µM",-30.59%
NC(CC1CCCC1)c1ccc(Oc2ccccc2)cc1 (stereo not drawn),Percent Effect,"30 µM, 30.03 µM",101.8%
COc1ccc(CN(Cc2cnc(N)nc2)CC2CCCO2)c(OC)c1.O=C(O)CC(O)(CC(=O)O)C(=O)O (stereo not drawn),Percent Effect,"30.3 µM, […]",5.653%
CCCc1cc(NC2CCc3nc(C)nn3C2)n2ncnc2n1 (stereo not drawn),Percent Effect,"30 µM, 30.03 µM",-21.48%
CCCc1cc(NC2CCc3ncnn3C2)n2ncnc2n1 (stereo not drawn),Percent Effect,"30 µM, 30.03 µM",104.4%
Cc1nc2n(n1)CC(Nc1cc(C(F)(F)F)nc3ncnn13)CC2 (stereo not drawn),Percent Effect,"30 µM, 30.03 µM",53.11%
Cc1cc(NC2CCc3nc(C)nn3C2)n2ncnc2n1 (stereo not drawn),Percent Effect,"30 µM, 30.03 µM",-21.45%
CCCc1cc(NC2CCc3nc(CC)nn3C2)n2ncnc2n1 (stereo not drawn),Percent Effect,"30 µM, 30.03 µM",-33.56%
CCc1nc2n(n1)CC(Nc1cc(C)nc3ncnn13)CC2 (stereo not drawn),Percent Effect,"30 µM, 30.03 µM",-89.04%
O=C(NC1CC1)[C@H]1C[C@H]2OCC[C@H]2N(Cc2ccc3ccccc3n2)C1.O=C(O)C(F)(F)F.O=C(O)C(F)(F)F,Percent Effect,"30.3 µM, […]",-259.7%
COC(=O)CCN(C)Cc1cc(Br)cs1,Percent Effect,"30 µM, 30.03 µM",-12.73%
CCOCCC(=O)N1CCc2cccc(S(=O)(=O)N3CCOCC3)c2C1,Percent Effect,"30 µM, 30.03 µM",-15.51%
